Assay results as given in PubChem BioAssay.
A number with no mark means an inactive call. The source made the active and inactive calls.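 Rule for the calls: active = thallium flux through the channel raised or lowered by more than 3 SD from vehicle-only wells, actives on both sides; inactive = the rest.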

system: R275C/beta2Delta; assay: BK channel mutant inhibitors and activators – cell-based, U2OS BacMam, thallium flux, beta subunits, selectivity assay, profiling panel (AID 1259406); conditions: U2OS BacMam BK variants, at 30 µM;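 note: initial slope of Thallos dye fluorescence rise after thallium is added; log ratio against the mean of 0.3% DMSO vehicle wells on the same plate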

SMILES | log fold change Tl+ flux
C#CC1(NC(=O)c2ccc(-c3ccc(CC)cc3)cc2)CCCCC1 | -0.00151
Cc1cnc(N)c(C)n1 | 0.039
CCOC(=O)c1ccc(N2CCOCC2)c(N=Cc2cc(Cl)cc(Cl)c2O)c1 | 0.0906 (active)
O=C(CC(=O)NNC(=O)c1ccc(F)cc1)NNC(=O)c1ccc(F)cc1 | 0.0309
Cc1ccccc1C=C1N=C(c2ccccc2)OC1=O | 0.0102
O=C(CCn1nc(-c2ccc(F)cc2)ccc1=O)NCc1ccccc1 | 0.0213
N=c1c(C(N)=O)cc2c(=O)n3ccccc3nc2n1Cc1ccco1 | -0.00823
Cc1nn(-c2ccccc2)nc1CNC(=O)COc1ccccc1 | 0.0169
Cc1cc(C)n2nc(Sc3ncccc3[N+](=O)[O-])nc2n1 | -0.00322
CCOC(=O)NN=C(C)C(C)=NNC(=O)OCC | -0.00622
CC(C)(C)NC(=O)NCCO | -0.014
Cc1ccccc1S(=O)(=O)NCc1ccc(N2CCN(C)CC2)cc1 | 0.0013
CN(C1CCCCC1)S(=O)(=O)c1cccs1 | -0.0535
O=C(CN1c2ccccc2Sc2ccccc21)NN=Cc1ccco1 | -0.0092
CC(=O)Nc1ccc(OCC(=O)N2CCN(c3ncc(C(F)(F)F)cc3Cl)CC2)cc1 | 0.0353
Cc1ccc(S(=O)(=O)Oc2c(Cc3ccccc3)c(=O)n(C)c3ccccc23)cc1 | -0.0097
CCN1CCC(O)(C#Cc2ccccc2)CC1 | 0.0235
